High-throughput results deposited in PubChem BioAssay by National Center for Advancing Translational Sciences (NCATS).
In the library only some 10% were active in any assay of this set; here they are far more common.
JMJD2A Tudor: inhibitors of human JMJD2A Tudor domain. O75164. AlphaScreen JMJD2A-Tudor / H3K4me3 peptide binding. actives 4.4% (n = 390,000). AID 504339. Potency, µM (highest dose often 114 µM), without a hit: at the highest dose activity change, negative = inhibition, actives largely listed as inhibitors; further: potency means the concentration at half of the fitted maximal effect; on the % scale 0 is the no-effect control and ±100 the full control effect; nearly all actives have a fitted effect of over 50% in size
Six1-Eya2 blk: blocks human Six1 binding to Eya2; Q15475+O00167; AlphaScreen GST-Six1/His-Eya2 binding, biochemical; stronger effect = lower value; activity change, % (test concentration not listed); actives 0.56% (n = 360,000); in the data active means activity change below about -65%; inconclusive means mostly about -30% to -63%; further: on the % scale 0 is the no-effect control and ±100 the full control effect
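AlphaScreen with GST-Six1 and His-Eya2 (5X mix: 250 nM and 500 nM), glutathione donor and nickel acceptor beads; buffer 50 mM Tris pH 8.0, 300 mM NaCl, 1 mM TCEP; 1 h at 37 C in the dark.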
CtBP-E1A blk: CtBP/E1A binding inhibition; AlphaScreen GST-E1A/His-CtBP binding, 1536-well; stronger effect = lower value; activity change, % (test concentration not listed); actives 0.49% (n = 340,000); AID 651724; in the data active means activity change below about -65%; inconclusive means mostly about -30% to -63%; further: on the % scale 0 is the no-effect control and ±100 the full control effect
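GST-E1A and His-tagged CtBP (125 nM each as 5X stock) were preincubated with pin-transferred compound for 2 h at 37 °C in the dark, then glutathione donor and nickel acceptor beads were added for 1 h before AlphaScreen reading.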
HP1b chromo inh: blocks HP1-beta chromodomain binding to methylated histone tails | AlphaScreen HP1-beta / biotin-H3K9me3 peptide binding | actives 0.56% (n = 390,000) | P83916 | AID 540317 | Potency, µM (titrated, usually from 114 µM), inactives show at the highest dose activity change, negative = inhibition, actives largely listed as inhibitors; further: potency means the concentration at half of the fitted maximal effect; nearly all actives have a fitted effect of over 70% in size
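AlphaScreen: HP1-beta (50 nM) preformed 30 min with biotin-H3(1-18)K9me3 peptide (50 nM) in PBS pH 7.4, 0.01% Tween-20. Compound added for 30 min at RT, then streptavidin donor/nickel chelate acceptor beads (10 ug/mL) for 30 min.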
BAZ2B block: inhibitors of human BAZ2B bromodomain; Potency, µM (top dose mostly 114 µM), for the others: at the top dose activity change, negative = inhibition, usual class: inhibitors; Q9UIF8; AlphaScreen BAZ2B-H3K14Ac peptide displacement; actives 4.4% (n = 360,000); AID 504333; further: potency means the concentration at half of the fitted maximal effect; on the % scale 0 is the no-effect control and ±100 the full control effect; nearly all actives have a fitted effect of over 60% in size
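BAZ2B (50 nM) with biotin-H3(5-23)K14Ac peptide (50 nM) in PBS pH 7.4, 0.01% Tween-20, preformed 30 min, then compound 30 min at room temperature; top concentration 110uM. AlphaScreen streptavidin donor/nickel chelate acceptor beads (10 ug/mL final), 20 min dark, signal read.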
G9a block: blocks human histone lysine methyltransferase G9a; actives 8.8% (n = 350,000); G9a H3K9 monomethylation, AlphaScreen, 2 h; Q96KQ7; Potency, µM (top dose mostly 102 µM), for inactives: at the highest dose activity, negative = inhibition, most hits filed as inhibitors; further: potency means the concentration at half of the fitted maximal effect; on the % scale 0 is the no-effect control and ±100 the full control effect; nearly all actives have a fitted effect of over 75% in size
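Using a bead-based AlphaScreen, monomethylated H3K9 product from 2 h room-temperature reactions (G9a 20 nM, peptide 500 nM, SAM 20 uM) was detected with 0.5 ug/mL rabbit anti-H3K9me1 antibody.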
Active calls of the source: *; ? = inconclusive; nt = no result shown; [ ] = dose if it differs, or a comment. Unless noted, the call rests on the fitted dose curve; in most records, active means well fitted inhibition curve with a large enough effect; inconclusive means small, poorly fitted or top-dose-only effect; inactive means no such curve, though single readings can be large or run the other way.

SMILES	JMJD2A Tudor	Six1-Eya2 blk	CtBP-E1A blk	HP1b chromo inh	BAZ2B block	G9a block
CC1CN(CCCCOc2cccc(Oc3ccccc3)c2)CC(C)O1 (stereo not given)	0.89µM*	7	16	?	35µM*	-125%[59 µM]
O=c1c(-c2cccnc2)nc2ccccc2n1C(c1ccccn1)c1nc2ccccc2[nH]1 (stereo not given)	nt	-29	?	nt	nt	nt
COc1ccc(N2CCN(S(=O)(=O)CCNC(=O)c3ccc(OC(C)C)cc3)CC2)cc1	-1%	nt	nt	22%[57 µM]	4%	-10%[59 µM]
O=C(O)CCc1ccc(-c2ccccc2)n1CC(=O)O	?	1	0	9%	-19%	?
CCOC(=O)C1CCN(Cc2ccc(F)c(Br)c2)CC1	3.2µM*	5	8	-50%	50µM*	?
Cc1ccc(-c2csc(NC(=O)C3CSC4(C)CCC(=O)N34)n2)cc1 (stereo not given)	-2%	-1	13	7%	79µM*	1%[0.501 µM]
Cc1cccc(S(=O)(=O)c2cn(Cc3ccc(F)cc3)c3cc(N4CCCCC4)c(F)cc3c2=O)c1	0%	nt	nt	32%	3%	10%[59 µM]
Cc1ccc(CN2CCN(/N=C/c3ccc(N(C)C)cc3)CC2)cc1	?	-12	-6	?	?	nt
O=C(CSc1nc(-c2ccccc2)c(-c2ccccc2)[nH]1)N1CCN(S(=O)(=O)c2ccccc2)CC1	?	-24	-12	-1%	-35%	3.2µM*
COc1ccc(OCC(=O)Nc2ccccc2OC)cc1	7%	1	-12	25%	-4%	3%[59 µM]
CC(C)c1ccc(Nc2nnc(SC3CCOC3=O)s2)cc1 (stereo not given)	3%	-14	5	40%	3%	3%[59 µM]
CCN(CC)CCc1c(C)[nH]c(C(=O)OCc2ccccc2)c1C	-34%	-18	-25	-13%	?	79µM*
COC(=O)c1ccc(CSc2ccc3nnc(-c4cccc(F)c4)n3n2)o1	89µM*	-11	?	?	-2%	18µM*
CCOC(=O)CSc1ccc2nnc(-c3cccs3)n2n1	-35%	-28	-12	39%	5%	10µM*
COc1ccc(CN(C)C2CCN(C)CC2)cc1OC	89µM*	7	nt	1%	56µM*	28µM*
CCc1ccccc1NC(=O)CSc1nnc(COc2ccccc2Cl)o1	3%	nt	nt	36%	-1%	-31%[59 µM]
CCCCCN1CN(S(=O)(=O)c2cccs2)c2nc3ccccc3nc21	-20%	3	-20	25%	-2%	28µM*
O=[N+]([O-])c1ccc(CSc2ncnc3c2ncn3[C@@H]2O[C@H](CO)[C@H](O)[C@H]2O)cc1	nt	nt	nt	nt	nt	19%[12.7 µM]
COc1ccc(C(CNC(=O)c2ccc(S(=O)(=O)Nc3ccc(F)cc3)cc2)N(C)C)cc1 (stereo not given)	-23%	5	-2	0%	-13%	-7%
O=C(O)c1ccc(-n2cccc2/C=N\NC(=O)c2cc3cc(Br)ccc3o2)cc1	22µM*	-20	1	45µM*	7.9µM*	14µM*
CC(C)C(=O)N1CCC(n2nccc2NC(=O)CCc2ccccc2)CC1	25µM*	6	-6	9%	-2%[57.1 µM]	2%
CC(CCc1ccccc1)NC(=O)CSc1n[nH]c(-c2ccc(F)cc2)n1 (stereo not given)	0%	nt	nt	32%[57 µM]	1%	-2%[59 µM]
COc1ccccc1-c1nc(S(=O)(=O)c2ccccc2)c(N2CCOCC2)o1	-12%	-6	-1	36%	3%	86%
CCOc1ccccc1CNC(=O)C1CCN(C2=NS(=O)(=O)C(c3ccc(C)c(C)c3)=C2C)CC1	1%	nt	nt	14%	-5%	1%[59 µM]
COc1ccccc1N1CCN(/N=C/c2ccc([N+](=O)[O-])cc2)CC1	28µM*	0	-7	?	18µM*	18µM*
SMILES	JMJD2A Tudor	Six1-Eya2 blk	CtBP-E1A blk	HP1b chromo inh	BAZ2B block	G9a block
O=C(CSc1ccc(-c2ccco2)nn1)c1ccc(F)cc1	45µM*	?	0	?	-34%	40µM*
O=C1c2cccc3c(N4CCOCC4)c([N+](=O)[O-])cc(c23)C(=O)N1c1cccc2ccccc12	?	-15	-2	-12%	?	11µM*
CN(Cc1ccco1)S(=O)(=O)c1ccc(CN2C(=O)c3cccnc3C2=O)s1	32µM*	-9	-6	10%	-36%[57.1 µM]	?
Cc1cc2c(s1)c1cnn(Cc3ccccc3F)c(=O)c1n2C(C)C	14%	nt	nt	nt	nt	nt
O=S(=O)(c1cccs1)N1CCN(CC(O)COC2CCCc3ccccc32)CC1 (stereo not given)	4µM*	2	-1	?	50µM*	18µM*
CCCCC1CCc2[nH]nc(C(=O)O)c2C1 (stereo not given)	-27%	4	-1	26%	?	16%[2.33 µM]
S=C(Nc1ccccc1)N1CCOCC1	6%	8	1	42%	-11%	-24%
O=C(CNC(=O)c1ccccc1)OC(Cc1ccccc1)C(=O)Nc1cc(C(F)(F)F)ccc1Cl (stereo not given)	-5%	nt	nt	nt	nt	nt
c1ccc2[nH]c(CSc3nnc(-c4ccncc4)o3)nc2c1	-26%	-19	5	34%	?	-49%
N#CCCN1CCN(C(=S)c2ccc(-c3cc(Cl)ccc3Cl)o2)CC1	40µM*	-13	?	?	?	18µM*
O=C(N/N=C/c1c(O)ccc2ccccc12)c1ccc(Br)o1	?	?	?	-6%	56µM*	?
